RBX1-CUL1 inh – human ROC1-CUL1 E3 ligase inhibition; P62877+Q13616; in vitro K48 di-Ub FRET, acceptor:donor ratio, 45 min; inhibition, % at 10 µM; 0.6% of 140,000 active; in the data active = inhibition above about 25%
Target sequence (P62877 whole entry, looked up): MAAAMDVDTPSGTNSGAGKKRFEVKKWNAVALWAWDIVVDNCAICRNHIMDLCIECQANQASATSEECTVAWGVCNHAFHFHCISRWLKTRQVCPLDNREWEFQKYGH
Target sequence (Q13616 whole entry, looked up): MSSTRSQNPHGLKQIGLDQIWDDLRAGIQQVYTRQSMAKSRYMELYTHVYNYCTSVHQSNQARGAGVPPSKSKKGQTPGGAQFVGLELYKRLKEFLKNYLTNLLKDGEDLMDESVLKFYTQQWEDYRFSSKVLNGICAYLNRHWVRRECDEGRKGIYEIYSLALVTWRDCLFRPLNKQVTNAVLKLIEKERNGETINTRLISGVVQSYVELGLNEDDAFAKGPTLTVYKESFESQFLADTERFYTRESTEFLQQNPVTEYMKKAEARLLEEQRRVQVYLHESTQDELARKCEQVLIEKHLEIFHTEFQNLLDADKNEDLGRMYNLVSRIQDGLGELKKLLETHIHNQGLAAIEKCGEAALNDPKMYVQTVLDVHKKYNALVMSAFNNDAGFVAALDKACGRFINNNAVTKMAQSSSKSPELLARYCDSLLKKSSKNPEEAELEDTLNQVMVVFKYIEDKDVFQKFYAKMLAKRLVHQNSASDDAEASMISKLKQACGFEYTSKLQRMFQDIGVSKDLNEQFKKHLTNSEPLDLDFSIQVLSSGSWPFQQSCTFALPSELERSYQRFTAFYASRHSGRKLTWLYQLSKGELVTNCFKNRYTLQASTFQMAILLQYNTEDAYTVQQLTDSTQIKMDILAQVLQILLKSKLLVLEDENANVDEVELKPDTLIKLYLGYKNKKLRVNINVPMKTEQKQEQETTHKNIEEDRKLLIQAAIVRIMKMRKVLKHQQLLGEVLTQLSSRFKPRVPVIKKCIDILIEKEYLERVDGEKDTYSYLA
Numbers without * were called inactive. This is one part of a sample in which hits are shown more often than they occur.

SMILES	RBX1-CUL1 inh
C=CCN=C(N)SCc1nc2ccccc2c(=O)[nH]1	36*
C=CCOc1ccc(/C=C2\SC(=Nc3ccc(S(N)(=O)=O)cc3)NC2=O)cc1OCC	7
Cc1ccc(Oc2cc(C#N)c(C#N)cc2N2CCOCC2)cc1C	-8
C/C=C(\C)CN1CCCC(N2CCC(CO)CC2)C1 (stereo not drawn)	-6
CC1(O)CC(=O)C(C(=O)OCc2ccccc2)C(c2ccc(O)cc2)C1C(=O)OCc1ccccc1 (stereo not drawn)	8
CC[n+]1c(/C=C/c2ccc3c(c2)c2ccccc2n3C)ccc2ccccc21	69*
C=CCN1C(=O)/C(=C/c2cc(OC)c(OCc3ccccc3)cc2Br)C(=O)NC1=S	0
Cc1ccc(/C=C\c2ccc3ccccc3c2)cc1	-6
Cc1cccc(N2C(=O)/C(=C/c3cccn3-c3cccc(C(=O)O)c3)C(=O)NC2=S)c1	15
CC(C)CCc1n[nH]c2c1CN(C(=O)/C=C/c1cnn(C)c1)CC2	6
CN(CCC(=O)/C=C/c1cccc(F)c1)CCc1ccc2c(c1)OCO2	50*
O=C(O)c1ccccc1-c1c2cc(Cl)c(=O)cc-2oc2c1CC(Cl)C(O)=C2 (stereo not drawn)	129*
CN1C(=O)C(C=NCc2ccccc2)c2ccccc21 (stereo not drawn)	-2
CC(C)N(C)CCOC(=O)c1ccco1	-6
Cc1cc(/C=C2\C(=O)NN(c3ccccc3)C2=O)c(C)n1-c1ccc(Cl)c(Cl)c1	0
O=C1NN(c2ccc(Cl)cc2)C(=O)/C1=C/c1ccc(O)cc1	2
O=C1NN(c2cccc(Cl)c2)C(=O)/C1=C\c1ccc(F)cc1	83*
Nc1c(Br)ccc2nsnc12	104*
CCOC(=O)c1cnc(N2CCOCC2)nc1C	4
CC(=O)NS(=O)(=O)c1ccc(-c2ccc(/C=C3/C(=O)NN(c4cccc(C)c4)C3=O)o2)cc1	8
COc1ccc(C(C2C(=O)Oc3ccc(C)cc3C2=O)C2C(=O)Oc3ccc(C)cc3C2=O)cc1 (stereo not drawn)	69*
COc1ccc(CNc2c(F)c(F)c3nc4snc(C)c4cc3c2F)cc1	-6
COc1ccc(C(=O)c2coc3c2cc(O)c2ccccc23)cc1	13
CCOc1cccc(CNCCO)c1OCc1ccccc1	-12
N#CC1C(=N)OC2=C(C(=O)CCC2)C1c1ccc(-c2c(Cl)cc(Cl)cc2Cl)s1 (stereo not drawn)	-1
SMILES	RBX1-CUL1 inh
O=C(Cc1ccc(Cl)cc1Cl)NCCN1CCCCC1	13
Cc1ccc2c(c1C)N=C(CSc1nnc(-c3ccccc3)n1C)CC2=O	10
OCCOc1ccccc1CN1CCc2onc(-c3ccccc3F)c2C1	4
O=C1NN(c2cccc(Cl)c2)C(=O)/C1=C\c1ccc(-c2ccc(C(=O)O)c(Cl)c2)o1	44*
O=c1cc(-c2ccccc2)oc(-c2cccc(C(F)(F)F)c2)n1	-5
Cc1ccc(C(=O)Nc2ccccc2C(N)=O)cc1Br	-10
CSc1cc(-c2ccccc2)nc(N)n1	5
Cc1ccc(S(=O)(=O)N2CCN(C(=O)c3ccncc3)CC2)cc1C	-5
COc1ccccc1C1C2=C(N=c3s/c(=C\c4ccccc4O)c(=O)n31)c1ccccc1CC2 (stereo not drawn)	-7
CC(OC(=O)c1cc(-c2cccc(N3C(=O)C4C5CCC(C5)C4C3=O)c2)nc2ccccc12)C(=O)c1cccc(Cl)c1 (stereo not drawn)	5
Cc1ccc(C2=NOC(=O)/C2=C\c2ccc(C)o2)cc1	49*
O=C(CCC1CCCN(C(=O)c2cnsn2)C1)NCc1ccc(F)c(F)c1 (stereo not drawn)	-6
COc1cc(/C=C2\C(=O)NN(c3ccccc3)C2=O)cc(Br)c1OC(=O)C12CC3CC(CC(C3)C1)C2	27*
CC(=O)Oc1c(C)c(=O)n(C)c2ccccc12	-4
Cc1ccc(CNC(=O)c2nnn(-c3ccc(C)c(C)c3)c2C)cc1	7
CCN1CCC(NC(=O)C(C)Oc2ccccc2Br)CC1 (stereo not drawn)	2
COC(=O)COc1ccc2c(=O)c(Oc3ccccc3)c(C)oc2c1	-6
CNC(=O)CCc1ccc(C(C)C)cc1	-6
CSc1nnc(-c2ccccc2N=CC2C(=O)N(c3ccccc3)N=C2C)c(=O)[nH]1 (stereo not drawn)	2
CCOC(=O)C1=C(C)N=c2s/c(=C/c3cc(I)c(OC)c(OC)c3)c(=O)n2C1c1ccc(N(C)C)cc1 (stereo not drawn)	8
O=C(O)CN1C(=O)/C(=C\c2cc(Cl)cc(Br)c2O)SC1=S	81*
CCC(C)c1cc(Cc2cc(C(C)CC)cc(C(=O)O)c2O)c(O)c(C(=O)O)c1 (stereo not drawn)	80*
COc1cc(Br)c(Br)c(/C=C2\SC(c3ccc(C)cc3)=NC2=O)c1O	93*
CCOc1cc(Br)c(Br)c(/C=C2\SC(=S)N(CC(=O)O)C2=O)c1O	28*
N=C1CC=CC1c1nc2ccccc2[nH]1 (stereo not drawn)	-6
SMILES	RBX1-CUL1 inh
CCc1nnc(NC(=O)COC)s1	2
Brc1cc2sc(Br)c(Br)c2s1	5
C=C(C)COc1ccc(C(=O)N2CCCCC2)cc1	5
Cc1ccc(S(=O)(=O)C(F)F)cc1	9
COc1cc(/C=C2\C(=O)NN(c3ccccc3)C2=O)cc(Cl)c1OCc1ccccc1C	19
COc1ccc(/C=c2/sc3n(c2=O)C(c2cccc(F)c2)C2=C(N=3)c3ccccc3CC2)cc1OC (stereo not drawn)	-1
CSc1nc(-c2ccc(Cl)cc2)c(C#N)c(=O)[nH]1	9
CC(C)(C)c1nc2c(s1)-c1cc(Br)ccc1C2	7
O=C(c1ccccc1)c1ccccc1Nc1nc(Cl)nc(Cl)n1	4
COc1ccc(N=Cc2cc3c(cc2O)OC(=N)C(C#N)C3c2cccc(F)c2)cc1 (stereo not drawn)	-3
CCOC(=O)C(C(C)=O)C1=C(Br)C(=O)C(=O)c2ccc(Br)cc21 (stereo not drawn)	48*
COc1ncccc1-c1cnn(CC(=O)Nc2cc(C)nn2C2CCCC2)c1	2
CCOC(=O)C=CCn1nnn(-c2ccc(Cl)cc2)c1=O	2
CCOc1cc(/C=C2\C(=O)NN(c3ccccc3)C2=O)cc(Br)c1OCCCOc1ccc(C)cc1	17
COc1cc(OC)c([N+](=O)[O-])cc1/C=C1\C(=O)NC(=S)N(C)C1=O	-7
CC(Oc1ccc(F)cc1Cl)C(=O)N1CCN(c2ncccn2)CC1 (stereo not drawn)	-3
COc1nc(C)nc2ccc(Cl)cc12	-4
O=c1[nH]n(-c2cc(Cl)cc(Cl)c2)c(O)c1C=C1C=Nc2ccccc21	-1
COc1cccc([C@H]2Nc3ccc(S(=O)(=O)Nc4ccc(C)c(C)c4)cc3[C@H]3C=CC[C@H]32)c1	-5

Source: PubChem (Pan Lab, Icahn School of Medicine at Mount Sinai)
